PubChem BioAssay (Tox21)
Activity calls are given as the source filed them. Calls follow the shape of the dose curve; as a rule, active = well fitted curve in the direction sought with a large enough effect in the repeat runs; inconclusive = weak or mixed curves; inactive = flat fitted curve, though single readings scatter.

test: qHTS assay to test for compound auto fluorescence at 590 nm (red) in HepG2 cells (AID 720674); settings: HepG2 autofluorescence, red 540/590 nm, 1 h; series mostly up to 91.3 µM; fluorescence, relative to Rose Bengal: at the top concentration
Source text: U.S. Tox21 Program National Center for Advancing Translational Sciences [NCATS] NIH Chemical Genomics Center [NCGC] U.S. Environmental Protection Agency [EPA] National Institutes of Environmental Health Sciences [NIEHS] National Toxicology Program [NTP] U.S. Food and Drug Administration [FDA] Tox21 Assay Overview: Compound auto fluorescence often interferes with screening of the compound library against various biological targets and signaling pathways. Some of these compounds may have fluorophoric properties. Such properties may interfere with the assay outputs resulting in false positives and/or negatives. To decrease such complications and ensure the compound activities are relevant in terms of biological response, the Tox21 10K compound library was screened for auto fluorescence. From the fluorophores used as reporter signals in our screening assays, the auto fluorescence equivalencies of compounds against three fluorophores have been evaluated: Triamterene, Fluorescein and Rose Bengal sodium for blue, green and red fluorescence, respectively. The fluorescence intensities were measured using Excitation/Emission wavelengths at 405/460nm, 485/535nm and 540/590nm for blue, green and red labels, respectively. This assay includes the red fluorescence data.
Tox21 Assay Protocol Summary: 2,000 HepG2 cells in 5 uL of culture medium (MEM containing 10% FBS) per well were dispensed into black wall/clear bottom 1536-well plates using a Multidrop Combi Dispenser (ThermoFisher Scientific, Waltham, MA). The assay plates were incubated overnight at 37 C to allow cell attachment to the well bottom, followed by the transfer of 23 nL compound or DMSO vehicle by a pintool work station (Kalypsys , San Diego, CA). After the assay plates were incubated for 1 hr at 37 C and 5% CO2, fluorescence intensities in the assay plates were measured by an Envision (PerkinElmer, Shelton, CT) plate reader using three labels for measuring blue, green and red fluorescence at […] 460, 535 and 590 nm respectively.
% is scaled to controls: 0 for no effect and ±100 for the full control effect.

| Structure (SMILES) | fluorescence, relative to Rose Bengal | Potency |
| --- | --- | --- |
| CCn1c2ccccc2c2cc([N+](=O)[O-])ccc21 | -0.236% (inactive) |  |
| Nc1nc(-c2ccccc2)cs1 | -0.0194% (inactive) |  |
| CCN(CC)C(=O)c1cc(S(=O)(=O)Cc2ccccc2)c(N2CCC(c3ccccc3)CC2)cc1N(CC)CCN(C)C |  | inactive |
| Cc1cc(C(C#N)c2ccc(Cl)cc2)c(Cl)cc1NC(=O)c1cc(I)cc(I)c1O (stereo not given) | 0.121% [at 46 µM] (inactive) |  |
| C[C@@H](O)[C@H](N)C(=O)O | -0.193% [at 46 µM] (inactive) |  |
| C=CC(=O)OCCOC(=O)C=C | 0.0233% (inactive) |  |
| Cc1ccc(C)cc1 | -0.0067% (inactive) |  |
| CCOC(=O)NNc1ccc(N(CC)CC(C)O)nn1 (stereo not given) | -0.151% [at 46 µM] (inactive) |  |
| Nc1nc(N)nc(-c2cc(Cl)ccc2Cl)n1 | -0.331% [at 46 µM] (inactive) |  |
| CN(C)C(=O)COC(=O)Cc1ccc(OC(=O)c2ccc(N=C(N)N)cc2)cc1 | 0.409% [at 46 µM] (inactive) |  |
| COc1ccc(NC(=O)CC(C)=O)cc1 | -0.41% (inactive) |  |
| CC(=O)c1ccc(C(C)=O)cc1 | -0.0737% [at 95.7 µM] (inactive) |  |
| OC/C=C/CO | 0.0152% (inactive) |  |
| COc1cc(S(=O)(=O)O)c(C)cc1N=Nc1c(O)ccc2cc(S(=O)(=O)O)ccc12 | 2.34% (inactive) |  |
| CN(C)Cc1cc(C(C)(C)C)c(O)c(C(C)(C)C)c1 | 0.0298% (inactive) |  |
| NC[C@H]1O[C@H](O[C@H]2[C@H](O[C@@H]3O[C@H](CO)[C@@H](O)[C@H]3O)C(O)[C@H](N)C[C@@H]2N)[C@H](N)[C@@H](O)[C@@H]1O (stereo not given in full) | -0.0462% [at 18.6 µM] (inactive) |  |
| CC(C)(C)c1ccc(C(O)CCCN2CCC(C(O)(c3ccccc3)c3ccccc3)CC2)cc1 (stereo not given) |  | inactive |
| NC(=O)c1cccc([N+](=O)[O-])c1 | -0.0362% (inactive) |  |
| CCCC[P+](C)(CCCC)CCCC | -0.27% [at 95.7 µM] (inactive) |  |
| O=c1[nH]c(=O)n([C@H]2C[C@H](O)[C@@H](CO)O2)cc1F | -0.579% [at 46 µM] (inactive) |  |

| Structure (SMILES) | fluorescence, relative to Rose Bengal | Potency |
| --- | --- | --- |
| O=C(Nc1ccc2c(O)c(N=Nc3ccc(N=Nc4ccc(S(=O)(=O)O)cc4)cc3)c(S(=O)(=O)O)cc2c1)c1ccccc1 | -0.712% (inactive) |  |
| COC(=O)c1ccccc1C | -0.125% (inactive) |  |
| Nc1nc2c(ncn2COCCO)c(=O)[nH]1 | 2e-05% [at 18.6 µM] (inactive) |  |
| O=C(/C=C/c1ccc(O)c(O)c1)O[C@@H](C(=O)O)[C@@H](OC(=O)/C=C/c1ccc(O)c(O)c1)C(=O)O | 0.121% (inactive) |  |
| CC(C)(C)NSc1nc2ccccc2s1 | 0.0293% [at 95.7 µM] (inactive) |  |
| Cc1cc(=O)oc2cc(O)cc(O)c12 | -0.0669% (inactive) |  |
| O=c1c(O)c(-c2ccc(O)cc2O)oc2cc(O)cc(O)c12 | 0.0005% (inactive) |  |
| CCCCCc1ccc(Cl)cc1 | -0.173% (inactive) |  |
| COc1cc2nc(N3CCN(C(=O)c4ccco4)CC3)nc(N)c2cc1OC | 0.0108% [at 46 µM] (inactive) |  |
| CC1(C)CC(O)CC(C)(C)N1 | -0.0296% [at 95.7 µM] (inactive) |  |
| S=c1nccc[nH]1 | -0.0418% (inactive) |  |
| CC(C)CCOC(=O)/C=C/c1ccccc1 | -0.0789% (inactive) |  |
| CC(C)(C)c1csc(-c2cc3cc(OCc4ccccc4CC(=O)O)ccc3o2)n1 | -0.118% (inactive) |  |
| CCCCCC(C)OC(=O)COc1ccc(Cl)c2cccnc12 (stereo not given) | 0.152% (inactive) |  |
| CN(C)Cc1ccccc1O | -0.153% (inactive) |  |
| CC(C)Cn1cnc2c(N)nc3ccccc3c21 | 0.233% [at 46 µM] (inactive) |  |
| O=[N+]([O-])c1cccc(C(F)(F)F)c1 | 0.0959% (inactive) |  |
| NC(=S)NC(N)=S | 0.114% (inactive) |  |
| Cc1cc(C(C)(C)C)cc(C)c1CC1=NCCN1 | 0.379% [at 18.6 µM] (inactive) |  |
| COCCOc1cc2cc(C(=O)NC3CCN(C(C)C)CC3)n(CC(=O)Nc3ccc(Cl)cn3)c2cn1 | 0.269% (inactive) |  |
